For 40 compounds, growth results are on record in PubChem BioAssay (NCI).

“And” between values parts separate entries of the source, which are not always exact repeats. Equal values may be shown once. About 83,000 compounds went through this panel and 20% of them were active in at least one assay; those are over-represented in the sample as a whole.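 48-hour exposure, single concentration, 96-well plates; percent growth endpoint where 0 means no net growth. Active: below 10.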 The source made the active and inactive calls.

In the assay the test system is MDA-MB-468 breast. In words: NCI-60 one-dose screen, 48 h (100 = growth as untreated, 0 = no growth, -100 = all killed). The note with it: 10 µM unless noted.
With `CNC(=O)c1cc(N2CCc3cc(NC(=O)Nc4ccc(Cl)c(Cl)c4)ccc32)ccn1`, the growth was 84.5% (inactive). Turning to `CON1C(=O)CC[C@]2(C)[C@H]3CC[C@@H]4C([C@@]5(C)CCC(=O)O5)CC[C@@]4(C)[C@]3(C)CC[C@H]2C1(C)C` (stereo not given in full), the growth was 94.4% (inactive). In the case of `COc1cc(C)ccc1Oc1nc(Nc2ccc(N3CCOCC3)cc2)ncc1NC(=O)Nc1cc(C(F)(F)F)cc(C(F)(F)F)c1` it was 72.8% (inactive); in that of `CCOC(=O)c1ccc(Nc2ccnc(SCC(=O)c3ccc(C#N)cc3)n2)cc1`, 48.1% (inactive); in that of `O=C1Nc2ccccc2/C1=C/c1cn(C(=O)c2c(Cl)cccc2Cl)c2ccccc12`, 32.7% (inactive). Consider `CS(=O)(=O)Nc1cccc(-c2ccc3ncnc(Nc4cncc(Cl)c4)c3c2)c1`, for which the growth is -39.5% (active). For the compound `O=C(NC1=CC(=O)c2ccccc2C1=O)c1ccccc1`, the growth is -91% (active). On to `c1ccc2c(-c3nccs3)c[nH]c2c1`, for which the growth was 91.3% (inactive). Consider `CC(C)COCC(CN(Cc1ccccc1)c1ccccc1)N1CCCC1` (stereo not given), for which the growth is 32.7% (inactive). In the case of `COc1ccc2c(c1)CC/C(=C\c1cncc(Br)c1)C2=O` it was 99.4% (inactive).

In the case of `Cc1nc2sc(C(=O)Nc3cccc(Cl)c3C)c(N)c2cc1C(=O)c1ccccc1`, the growth was -4.28% (active). As to `Cc1ccc(-n2nc3c(c(C#N)c2=O)CC(c2ccccc2[N+](=O)[O-])C([N+](=O)[O-])=C3O)cc1` (stereo not given), the growth is 94% (inactive). In the case of `CC(=O)c1c[nH]c2ccc(-c3ccnc(Nc4ccc(NC(=O)C5CCCC5)c(CN5CCOCC5)c4)n3)cc12` it was -53.9% (active). As to `CC(C)(C)CC(C)(C)c1ccc(OCCO)cc1`, the growth was 113% (inactive). In the case of `COc1ccc(S(=O)(=O)Nc2cc(/C=C\c3cc(OC)c(OC)c(OC)c3)cc(OC)c2OC)cc1OC` it was 25.5% (inactive); in that of `Cc1cc(N2CCN(CCNc3ccnc4cc(Cl)ccc34)CC2)nc(N2CCOCC2)n1`, 24.3% (inactive).

In the case of `CCOC(=O)C(=Cc1ccc(C#N)cc1)C(=O)OCC`, the growth is 15.6% (inactive). In the case of `COc1cc(/C=C\c2cc(/C=C\c3ccc(O)c(OC)c3)n(C(=O)Nc3ccc(C(F)(F)F)cc3)n2)ccc1O` it was 43.8% (inactive); in that of `COc1cnc2c(c1)C(=O)c1c-2n(CCCN2CCCC2)c(=O)c2cc(Cl)ccc12`, 50.4% (inactive); in that of `c1ccc2cc(Cn3cc[n+](Cc4ccc5ccccc5c4)c3)ccc2c1`, -23.7% (active). In the case of `COc1ccc(/C=C(/C#N)n2nnc3cccc(F)c32)cc1` it was -5.27% (active).

On to `CSc1ccc(N2C(=N)C(=S)N(c3ccc(C)cc3)C2=O)cc1`, for which the growth was 121% (inactive). In the case of `COc1cccc(-c2nc3sccn3c2-c2ccnc(NCCNS(=O)(=O)c3c(Cl)cccc3Cl)c2)c1` it was 56.8% (inactive); in that of `C[C@H]1[C@H](C)CC[C@]2(C(=O)Nc3ccc4ncccc4c3)CC[C@]3(C)C(=CC[C@@H]4[C@@]5(C)CCCNC(C)(C)[C@@H]5CC[C@]43C)[C@H]12`, -55.7% (active); in that of `Cc1cc(C)c(S(=O)(=O)/N=c2/n(-c3ccccc3)nc3n2CCN3C2=NCCN2)c(C)c1`, 30% (inactive). In the case of `CN(C)c1ccc(/C=C/c2ccnc3ccccc23)cc1N` it was 5.88% (active); in that of `NC(=O)c1cccc(-c2ccccc2N2CCCCC2)c1`, 94.2% (inactive). Take `CC1=C2C(=C[C@@](C)(CO)[C@@H]2OC(=O)N(C)CCN(C)C(=O)OC(C)(C)C)C(=O)[C@](C)(O)C12CC2`: the growth is -10.1% (active).

For the compound `C#CCOc1ccccc1C(Nc1ccccc1)c1nnnn1C1CCCCC1` (stereo not given), the growth was 93.7% (inactive). With `O=C(O)Cc1ccc(O)c(O)c1`, the growth was 86% (inactive). Take `CC1=NC2=CC=CC3=NC(C(Cl)(Cl)Cl)=NC(=N1)N23`: the growth was 90.2% (inactive). In the case of `N=C(N)c1ccc(-c2ccc(-c3cc(Cl)cc(Cl)c3)o2)nc1` it was -73.9% (active); in that of `CCN(CC)CCCNc1cc(OC)cc2nc3cc(Cl)ccc3nc12`, 11% (inactive).

For `O=C(/C=C/c1sc(Cl)nc1Cl)c1ccccc1`, the growth was 55.3% (inactive). In the case of `CCCCn1cnc2c(SCc3ccc([N+](=O)[O-])cc3)nc(N)nc21` it was 80.8% (inactive); in that of `NC1(c2ccc(-c3nc4ccn5c(=O)[nH]nc5c4cc3-c3ccccc3)cc2)CCC1`, -32.4% (active); in that of `N#CC1C(=O)SC2c3ccccc3C(=O)c3ccccc3C12` (stereo not given), 89.4% (inactive). As to `CC(=O)Nc1ccc(O)cc1`, the growth is 105% (inactive) and 111% (inactive). Take `CCCCSc1ccc2nc(-c3ccc(OCCCN=C(N)N)cc3)cn2c1`: the growth was 35.6% (inactive).

`COc1ccc(N2C(=O)C(Oc3ccccc3)C2c2ccc(C)cc2)cc1` (stereo not given): the growth is 122% (inactive).
